Results published in publication PMC13494018.
A number with no mark means an inactive call. How the calls were made is not given here.

B1: design_602_0a1f3d3d-7d26-454b-9b34-ebe8ef9bc7d4_1317_dldesign_0_cycle1_af2pred (protein)
chain: MEEKKEEEARKVAHEAFRVAALAENVASAAEKKGDEEIAKKAKEARKTAEKAMELAREGNVKEARKLAKEARKVVEELRKKLEA
B2: design_601_c3fd07b4-2f34-4ad8-bd4e-2749faf628eb_1485_dldesign_0_cycle1_af2pred (protein)
chain: GYKERAKKEIEEAKKNLEKAKADPSTAVSLLTDAIAHANAAKSLAEKLEKTDPETGKELIEEAKEIREEAKKVLAERNAA
B3: design_602_0a1f3d3d-7d26-454b-9b34-ebe8ef9bc7d4_881_dldesign_0_cycle1_af2pred (protein)
chain: EKEKAAKKIAELMDKAYDLISDGGEAEIKKGKELAKEAVKLGKEAGPELAKKAEKGLRALERLAEETEKALKK
B4: design_602_0a1f3d3d-7d26-454b-9b34-ebe8ef9bc7d4_227_dldesign_0_cycle1_af2pred (protein)
chain: GAAAKAEAAKLAHESNEAKAEAVAHPEKAAEEAKKIKERLKELEKKAKEAPAEVAKYYAKAAKIAKKNLEEAKKVAEEAKA
B5: design_601_c3fd07b4-2f34-4ad8-bd4e-2749faf628eb_2200_dldesign_0_cycle1_af2pred (protein)
chain: SSEYSKKLAEDLKTFVKNIRDIAKESGDPAVVEQAKAVMAAFVTSEEAGVAAAKKLEAYTKETTNPALAAKAATAYDALKNIADG
B6: design_602_0a1f3d3d-7d26-454b-9b34-ebe8ef9bc7d4_1060_dldesign_0_cycle1_af2pred (protein)
chain: GEEKEKKVEEIEKKAKEEAKKYAEEIAKALKDPEKMKKIATEATDKLLEMAEEMVETDKKAGKKAAEMIREGLRIMKETYEKERKKA
B7: design_602_0a1f3d3d-7d26-454b-9b34-ebe8ef9bc7d4_244_dldesign_0_cycle1_af2pred (protein)
chain: AAAEAAKAKVKAIAAKSYAKNPEAGQYITLALAFAKRGDLEEALASLDEAEKEDPTNYPEARAAVLAYYAALKA
B8: design_601_c3fd07b4-2f34-4ad8-bd4e-2749faf628eb_2283_dldesign_0_cycle1_af2pred (protein)
chain: AAAEDEAKRALAKKKAEEAKKLAKEAVEGNAEKAEKAAKELEKILKELRALGKAASPAAKAALTAAAHTAAEAYAEAYSAAVVKKEKE
B9: design_602_0a1f3d3d-7d26-454b-9b34-ebe8ef9bc7d4_299_dldesign_0_cycle1_af2pred (protein)
chain: EIGKIVDEALEKILELQAEAKKAGKEAAKEVDKVRKEMIKEAKKMAKEGKSAEEVKKFAEEKVEEAKKIAEEAKKK
B10: design_602_0a1f3d3d-7d26-454b-9b34-ebe8ef9bc7d4_487_dldesign_0_cycle1_af2pred (protein)
chain: EEEKRIEEAKKKAREAAEKAREYGKKIIKLGYDPKKAAELAQKAQEARAEAEALPEKAEEAAKKAKEAAEELEKLLKEAEA
B11: design_602_0a1f3d3d-7d26-454b-9b34-ebe8ef9bc7d4_1202_dldesign_0_cycle1_af2pred (protein)
chain: DEVEKILKEALEKMEEYKKKALEEAAKKDPETSKKLTELIEKRFEKREKELKEEMKKNKNDPEKAKRIGFHAVARAEITYEQAKLA
B12: design_601_c3fd07b4-2f34-4ad8-bd4e-2749faf628eb_2299_dldesign_0_cycle1_af2pred (protein)
chain: MEAKEKAEKAIKRAKEIGEKLIKKVAFNPEAAEKVKKLTEEAIEAIKKDPEEGIKKGAEILQKAREYAAEVLAKN
B13: design_601_c3fd07b4-2f34-4ad8-bd4e-2749faf628eb_1838_dldesign_0_cycle1_af2pred (protein)
chain: SMAEEILKEFLELAKVMAEDPEKGAKLFAEKVKELDPSIYPFAEAAAKKAAEEGAPLEELERAARAFANVVTT
B14: design_602_0a1f3d3d-7d26-454b-9b34-ebe8ef9bc7d4_595_dldesign_0_cycle1_af2pred (protein)
chain: AAAVKAKMQAIAAAAKDAAKRAKEVAEKTGSTEAEADAVRAQHLSDAATINANGTQAQADAAQARLDVLKARAEKLEKEAKE
B15: design_602_0a1f3d3d-7d26-454b-9b34-ebe8ef9bc7d4_95_dldesign_0_cycle1_af2pred (protein)
chain: MEELAKKAEEVVEESGEALAKAPREKWPEISELRHESLRALREAGENPETREEHLKEGEKYLEEAKKLAEKGAKE
B16: design_601_c3fd07b4-2f34-4ad8-bd4e-2749faf628eb_1863_dldesign_0_cycle1_af2pred (protein)
chain: SEYEKELAKAEAFVKEALKKSKEEFIAETKKLFEEGSPVYQSALMRALTKAAKEYKDDPEKQKKALDARDTIVD
B17: design_602_0a1f3d3d-7d26-454b-9b34-ebe8ef9bc7d4_1230_dldesign_0_cycle1_af2pred (protein)
chain: AEAEKKAKEAVKLAEKYYEKAKELAKEAEKDPKLKEAAKKIKKDAEEIKKALEKGIKEGNEVEAAQTSKSLYRAAEAEYKRAKK
B18: design_602_0a1f3d3d-7d26-454b-9b34-ebe8ef9bc7d4_268_dldesign_0_cycle1_af2pred (protein)
chain: VEEKAKKYIEEAKKKAKEMKELGKKNPAAKENYDAAAKVWETAAKEIEKDPSKAEEYEKKAKKTIAVLLDAANAEL
B19: design_602_0a1f3d3d-7d26-454b-9b34-ebe8ef9bc7d4_149_dldesign_0_cycle1_af2pred (protein)
chain: VVEKALKEMEKYIEKAKEEAIKINPKAKEYIEKRAKRIREEAKKGAEEAKKLYKEDPEKGKEKAKEALKKTKGLAESLIEHAKFSAK
B20: design_602_0a1f3d3d-7d26-454b-9b34-ebe8ef9bc7d4_1333_dldesign_0_cycle1_af2pred (protein)
chain: EKERKEKIAKILLESAKDAMKEAEKALKEGKAKKAMMLATLAVSSAKNAYDFGKEASKELAEEAKKALEEAKEMLKKVKKALE
B21: design_601_c3fd07b4-2f34-4ad8-bd4e-2749faf628eb_2221_dldesign_0_cycle1_af2pred (protein)
chain: GAAEEAKKALKEAKERIEKVATPETKEFHEKLKEEMEKKVKELMAGDPVEGAKAAAKAAAAYAQEAYEASAEARAKEIIKK
B22: design_602_0a1f3d3d-7d26-454b-9b34-ebe8ef9bc7d4_127_dldesign_0_cycle1_af2pred (protein)
chain: AEEERRKALAKKRAERAKALAVEAKKEGNEEAAKYYEKAAELYAKAAEAPPEERGKLVDEAVEYYGEGELEKIKFK
B23: design_602_0a1f3d3d-7d26-454b-9b34-ebe8ef9bc7d4_576_dldesign_0_cycle1_af2pred (protein)
chain: AEAEKQAALAEASQLLLEANSFAKWVSEYAKELGQEDIAKKAEEAGKEYTKKAKAYIKAGKAEEAKKEAEKLLEEAEKLYKEAKEKA
B24: design_601_c3fd07b4-2f34-4ad8-bd4e-2749faf628eb_2458_dldesign_0_cycle1_af2pred (protein)
chain: MEKAKEEALKLIKELLEATKLPKGKASQIALELAAEADWLAKKSSPEAAELFNALAEAARAVVKDKEKGKELAKKVKEKVEK
B25: design_601_c3fd07b4-2f34-4ad8-bd4e-2749faf628eb_1497_dldesign_0_cycle1_af2pred (protein)
chain: SMEEEEQRRRAIEELKRLMELADKSPSEIAKATREAVAATPLYAERIRKVGTAMMFNPEEGKKLAEEAIKELE
B26: design_602_0a1f3d3d-7d26-454b-9b34-ebe8ef9bc7d4_204_dldesign_0_cycle1_af2pred (protein)
chain: SEEEKKKELLEKTEENKKYLEELRKKYEADPSYKVEAATAEAGVKAAEEAKGENFEEAAEKAQKAYNTFKRMEEAEEEAKKRA
B27: design_602_0a1f3d3d-7d26-454b-9b34-ebe8ef9bc7d4_19_dldesign_0_cycle1_af2pred (protein)
chain: MEEEEELKKKKEELLKLKKKLEEAYDIAAELAAKNPEYLDEVLEKYREGLRYLKLGGENPENYEEYYEKAKEKLKEIEEIAKKLK
B28: design_601_c3fd07b4-2f34-4ad8-bd4e-2749faf628eb_2023_dldesign_0_cycle1_af2pred (protein)
chain: MREEIIKAIKEAVKELKKLGKLAKEAKKKNPEIGKEAEKDAKKLQKELFEALSSENAVEKLKEVKEKTKKKIEEIKKKVEE
B29: design_601_c3fd07b4-2f34-4ad8-bd4e-2749faf628eb_1955_dldesign_0_cycle1_af2pred (protein)
chain: MEQEKKDEELLKKVKELGKEATEKSLEDPEKAKEYRKKLIEEAKKAAAEASPEYAKKIAEEAQKAQEEITEAQVEGEKKKK
B30: design_602_0a1f3d3d-7d26-454b-9b34-ebe8ef9bc7d4_348_dldesign_0_cycle1_af2pred (protein)
chain: IDVKATADKFLKATEEAAKKDAELGKKTAKKAIYTLDVLGEADPEYKEYTDKKKEEIKKTLAELTAKQKAKE
B31: design_602_0a1f3d3d-7d26-454b-9b34-ebe8ef9bc7d4_990_dldesign_0_cycle1_af2pred (protein)
chain: MDKDGIAYSIKAKHIAEAALILGEKSTPEMAEVFKEVAELAKEAAEAALKDAETGKKLLKEVLKKAREAKKKAEEAKKA
B32: design_602_0a1f3d3d-7d26-454b-9b34-ebe8ef9bc7d4_418_dldesign_0_cycle1_af2pred (protein)
chain: SEEAKKLAEEAKKEMGNIRLDAYDKASEVNVEEAKKIFEEAKEKIEKIAKETAELVPEYAEEILKGGEKAMKALERAAKDIEKAE
B33: design_602_0a1f3d3d-7d26-454b-9b34-ebe8ef9bc7d4_533_dldesign_0_cycle1_af2pred (protein)
chain: SLKEELAEKAEEKAKKAVEALKAYAKADPSKAEEMAAAAKKVKEAAERGKKGNVQEAGSAEVLAESALSAAEKKLKEL
B34: design_602_0a1f3d3d-7d26-454b-9b34-ebe8ef9bc7d4_194_dldesign_0_cycle1_af2pred (protein)
chain: AVEAAIEALEELAKKAPPELAEYLKRTAEAAKKAGEKVLRYAVRAAAYATIALEGSPEVAAEAIKKAKEQAEKAEKIAKE
B35: design_602_0a1f3d3d-7d26-454b-9b34-ebe8ef9bc7d4_1205_dldesign_0_cycle1_af2pred (protein)
chain: LKERIEKLKEEGKKLEEEAEEMKDKDASAKLYQLAHAALAAAKRAEEALKAGNKEEAEKYLKIGEEAVKKGKEILKKGKA
B36: design_601_c3fd07b4-2f34-4ad8-bd4e-2749faf628eb_2331_dldesign_0_cycle1_af2pred (protein)
chain: HMEEEAYKAKVEKAKAAMKEAADKLVSDPEAAKKQITQIAKDTAKELIATGTPAGKAAAQDALAEATAAKTELDKKAK
B37: design_602_0a1f3d3d-7d26-454b-9b34-ebe8ef9bc7d4_766_dldesign_0_cycle1_af2pred (protein)
chain: GELEALAERAAELVLDPEKAEEGVALVVERLRALTDPAEIARLVQLVQQALAEAAAKNPEKAAQLRAAAKRVVEAAREIVAEKAAAA
B38: design_601_c3fd07b4-2f34-4ad8-bd4e-2749faf628eb_1953_dldesign_0_cycle1_af2pred (protein)
chain: AVAAKAQAALDRTAALREKHPEAKEYLDKAEEEAKKALADPANAAEYLKKAANYLQEAYQEASEYEFKKK

Molecular target: VTCN1, Q7Z7D3
Sequence (Q7Z7D3 whole entry): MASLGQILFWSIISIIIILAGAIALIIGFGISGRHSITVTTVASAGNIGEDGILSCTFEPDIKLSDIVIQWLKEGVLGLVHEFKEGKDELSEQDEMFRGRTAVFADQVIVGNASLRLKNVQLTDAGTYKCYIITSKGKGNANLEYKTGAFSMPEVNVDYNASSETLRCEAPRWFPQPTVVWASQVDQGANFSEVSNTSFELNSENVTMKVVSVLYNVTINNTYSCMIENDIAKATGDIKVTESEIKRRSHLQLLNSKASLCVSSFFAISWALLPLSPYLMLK

| Binder | binding in a display sort |
| --- | --- |
| B1 | not found |
| B2 | not found |
| B3 | not found |
| B4 | not found |
| B5 | not found |
| B6 | not found |
| B7 | not found |
| B8 | not found |
| B9 | not found |
| B10 | not found |
| B11 | not found |
| B12 | not found |
| B13 | not found |
| B14 | not found |
| B15 | not found |
| B16 | not found |
| B17 | not found |
| B18 | not found |
| B19 | not found |

| Binder | binding in a display sort |
| --- | --- |
| B20 | not found |
| B21 | not found |
| B22 | not found |
| B23 | not found |
| B24 | not found |
| B25 | binds (active) |
| B26 | not found |
| B27 | not found |
| B28 | not found |
| B29 | not found |
| B30 | not found |
| B31 | not found |
| B32 | not found |
| B33 | not found |
| B34 | not found |
| B35 | not found |
| B36 | not found |
| B37 | not found |
| B38 | not found |
